Our source for the sensor-assay potency score (higher = more potent) values is the OligoGym collection.
Further: reference of the scale not given here.

The first assay deals with TNKS. Description: pooled miR-30 sensor sort-seq; sequence = guide strand. The settings on record: shRNA.
For the sequence TAACTTTAGCTAAGTCTGCTTC, the sensor-assay potency score (higher = more potent) was -0.439.
Consider ATGAACATCAGCACCATGCTGA, for which the sensor-assay potency score (higher = more potent) was found to be 0.272.
Regarding TTGCATGAACATCAGCACCATG, the sensor-assay potency score (higher = more potent) was -0.893.
On to TATAGGTGTACTCTCACTCAGA, for which the sensor-assay potency score (higher = more potent) was -0.676.
On the same count and under the same terms, next, TTTTGCTGAAGGATCTGCCAGG: -0.435.
The same measure, in the same setting: to TTCTCGAATAGTACTTTGCATC belongs -0.948; to TGTTCTACAACATCCTTCCTTC, 0.712.
Turning to TTTAATAGCAGCTTCATGCAGA, the sensor-assay potency score (higher = more potent) came out at 0.637.
TTTCATTAACATTTGCTCCTTT came in with a sensor-assay potency score (higher = more potent) of 0.974.
Sequence TTAGCTAAGTCTGCTTCTCTGG had a sensor-assay potency score (higher = more potent) of -0.647.
On the same count and under the same terms, next, TACTCTACAACAGACACGCGGT: -0.0381.

A further assay has as its target TNP2. The description is as above. The settings on record: shRNA.
TTGGTTTTGTACACCTGCTGGA had a sensor-assay potency score (higher = more potent) of 0.278.
The same measure, in the same setting: to TTGTACACCTGCTGGATCCTCT belongs -0.394; to TTGCCTTCCAAGTTCTTTCTGT, 0.0693; to TCTGTCTGCAACTCTGGCTGAA, -0.415.
On to TTCTTTCTGTTCTTGGGGCAGC, for which the sensor-assay potency score (higher = more potent) is -0.411.
As to TTTGGTGGTGGACTAGTGTTGG, the sensor-assay potency score (higher = more potent) was -0.0566.
For the sequence AAGTTCTTTCTGTTCTTGGGGC, the sensor-assay potency score (higher = more potent) is -0.319.
Sequence TACACCTGCTGGATCCTCTTGG registered a sensor-assay potency score (higher = more potent) of 0.0749.
For TGGACTAGTGTTGGGACTCTGG, the sensor-assay potency score (higher = more potent) was -0.968.
Turning to TTTTGTGGCGCTTTGGTGGTGG, the sensor-assay potency score (higher = more potent) amounted to 0.492.
As to TGGTTTTGTACACCTGCTGGAT, the sensor-assay potency score (higher = more potent) is -0.833.
For the sequence TTTCTGTTCTTGGGGCAGCGGC, the sensor-assay potency score (higher = more potent) is -1.14.
